Assay results: PubChem BioAssay
Calls of active or inactive are those of the source. How the calls were made is not given here.

The compounds below were run against Pantothenate synthetase (Mycobacterium tuberculosis (strain ATCC 25618 / H37Rv)) (UniProt P9WIL5) (assay: Recombinant Mtb pantothenate synthetase (PanC) inhibitors, coupled enzyme, confirmatory (AID 375;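 further: 0% = full reaction with vehicle and 100% = no enzyme background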)). Conditions: coupled enzyme assay; at 10 µM, stronger effect = higher value.
Chain of Pantothenate synthetase (Mycobacterium tuberculosis (strain ATCC 25618 / H37Rv)) (P9WIL5 whole entry, looked up): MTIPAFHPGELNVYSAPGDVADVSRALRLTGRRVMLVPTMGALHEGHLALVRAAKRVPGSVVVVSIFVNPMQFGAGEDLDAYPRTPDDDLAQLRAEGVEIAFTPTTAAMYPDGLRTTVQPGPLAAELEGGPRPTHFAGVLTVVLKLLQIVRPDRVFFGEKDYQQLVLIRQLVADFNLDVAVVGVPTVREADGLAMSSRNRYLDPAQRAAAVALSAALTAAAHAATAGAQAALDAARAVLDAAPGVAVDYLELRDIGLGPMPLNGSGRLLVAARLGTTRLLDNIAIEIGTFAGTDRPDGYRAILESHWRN
In the case of C/C(Cl)=C/Cn1c(SCc2ccc(Cl)cc2)nc2c1c(=O)[nH]c(=O)n2C, the inhibition is reported as 0% (inactive).
With CN(C)C(CNC(=O)Nc1cccc(Cl)c1)c1cccnc1 (stereo not given) the inhibition was 0% (inactive).
For CC(C)Cc1ccc(C(C)C(=O)O)cc1 (stereo not given), the inhibition was 0% (inactive).
For CC(c1ccccc1)N1C(=O)c2ccc(C(=O)NCc3ccco3)cc2C1=O (stereo not given), the inhibition was 1% (inactive).
In the case of O=C(Cc1cccs1)Nc1ccccc1C(=O)O, the inhibition is reported as 4% (inactive).
For O=C(Nc1nc2c(s1)CCCC2)C1COc2ccccc2O1 (stereo not given), the inhibition was 0% (inactive).
With CN(C)c1cccc(C(=O)OCC(=O)NCc2ccco2)c1 the inhibition was 0% (inactive).
With Cc1cccc(-n2ncc3c(NCc4cccnc4)ncnc32)c1 the inhibition was 7% (inactive).
With CCC(C)NC(=O)C1CCCN(S(=O)(=O)c2ccc(-n3cnnn3)cc2)C1 (stereo not given) the inhibition was 0% (inactive).
In the case of COc1ccc(C2C(C(=O)N3CCC(C)CC3)c3ccccc3C(=O)N2C)cc1 (stereo not given), the inhibition is reported as 0% (inactive).
With COc1cc(C(=O)N(C)c2nnc(-c3cccnc3)s2)cc(OC)c1OC the inhibition was 0% (inactive).
For Cc1ccc2cc(CCNC(=O)C(C)C)c(=O)[nH]c2c1C, the inhibition was 3% (inactive).
CCOC(=O)c1c(C)oc2c1c(C(c1ccncc1)N1CCOCC1)c(O)c1ccccc12 (stereo not given) was tested, and the inhibition was 0% (inactive).
In the case of COCCn1c(NCc2ccc(C)cc2)nc2c1c(=O)[nH]c(=O)n2C, the inhibition is reported as 10% (inactive).
In the case of FC(F)Oc1ccc(-c2csc(Cc3nnc4n3CCCCC4)n2)cc1, the inhibition is reported as 0% (inactive).
For N#Cc1nc(COc2ccccc2)oc1NCCCn1ccnc1, the inhibition was 0% (inactive).
For CC(C)Sc1nc2c(c(=O)n1-c1ccc(F)cc1)SCC2, the inhibition was 1% (inactive).
In the case of CCOC(=O)Cc1csc(/C(=N/O)C(N)=O)n1, the inhibition is reported as 3% (inactive).
For O=C(Nc1ccc(Cl)c(C(F)(F)F)c1)N1CCCC(O)C1 (stereo not given), the inhibition was 4% (inactive).
In the case of Cc1ccc(-c2cc(C(F)F)n3ncc(C(=O)N4CCN(c5ccccn5)CC4)c3n2)cc1, the inhibition is reported as 6% (inactive).
Cc1ncoc1C(=O)Nc1cccc(Cl)c1C was tested, and the inhibition was 1% (inactive).
For CC(C)(C)C(=O)Oc1cc(N)n(S(=O)(=O)c2ccccc2)n1, the inhibition was 0% (inactive).
With Cc1cc(N2C(=O)C(O)=C(C(=O)c3ccc(C)o3)C2c2cccs2)no1 (stereo not given) the inhibition was 0% (inactive).
With COc1ccc(-c2cc(O)cc(O)c2)cc1 the inhibition was 0% (inactive).
For CCOC(=O)c1sc(C)c2c(=O)n(CC)nnc12, the inhibition was 0% (inactive).
In the case of CN1C(C(=O)Nc2ccccn2)=C(O)c2ccccc2S1(=O)=O, the inhibition is reported as 9% (inactive).
Cc1ccc(-c2nn3c(C)nnc3s2)cc1N was tested, and the inhibition was 0% (inactive).
C=CCn1c(SCc2cc(=O)n3ccsc3n2)nnc1C1CCCCC1 was tested, and the inhibition was 0% (inactive).
CCCCc1cc(=O)oc2cc(C)cc(OC(C)C(=O)O)c12 (stereo not given) was tested, and the inhibition was 0% (inactive).
In the case of COc1ccc(OCc2cccc(C(=O)O)c2)cc1, the inhibition is reported as 0% (inactive).
For COc1ccc(CC(=O)NC2CCN(CC(=O)Nc3ccc4c(c3)OCCO4)CC2)cc1OC, the inhibition was 0% (inactive).
In the case of O=C(Nc1ccc(Cc2ccc(NC(=O)N3CCOCC3)cc2)cc1)N1CCOCC1, the inhibition is reported as 2% (inactive).
For COc1cc(C(=O)N2CCCC(c3nc(-c4cccs4)no3)C2)cc(OC)c1OC (stereo not given), the inhibition was 0% (inactive).
CCN1CCN(Cc2ccc(NC(=O)Nc3ccc(SC)cc3)cc2)CC1 was tested, and the inhibition was 2% (inactive).
In the case of COc1cccc(CNC(=O)C2CCN(C(=O)N(C)C)CC2)c1, the inhibition is reported as 2% (inactive).
In the case of CN(CCO)CC(O)Cn1cnc2c1c(=O)n(C)c(=O)n2C (stereo not given) (tested in a mixture with another compound), the inhibition is reported as 0% (inactive).
With Cc1ccc2[nH]c(=O)c(-c3noc(-c4ccncc4)n3)cc2c1 the inhibition was 2% (inactive).
With O=C(Nc1nnc(N2CCCCCC2)s1)c1cc(-c2ccc(Br)cc2)on1 the inhibition was 12% (inactive).
In the case of O=S(=O)(c1ccc(Br)s1)N1CCCCC1, the inhibition is reported as 0% (inactive).
COc1cc(/C=N/n2cnnc2)ccc1OCC(=O)N1CCOCC1 was tested, and the inhibition was 0% (inactive).
